# Compound activity: PubChem BioAssay, National Center for Advancing Translational Sciences (NCATS)
# The list is not random: actives were taken first. Their share in the collection is about 7.9%.
# LASV entry inh – blocks Lassa virus binding to or entry into cells | Lassa virus pseudotype entry inhibition, cell reporter | Potency, µM (doses to about 37.9 µM), for inactives: at the top dose activity change, negative = inhibition, most hits filed as inhibitors | 300,000 tested, 1.2% active | AID 540256; calls by dose curve; tested in HEK293 cells; also: potency is read from the fitted curve at half-maximal effect; nearly all actives have a fitted effect of over 50% in size
# HCMV antiviral – human cytomegalovirus inhibition. HFF cells, HCMV-luciferase reporter, 72 h; stronger effect = lower value. AID 1259415. 410,000 tested, 4.5% active. activity change, negative = inhibition, % at 57.5 µM; in the data active = activity change below about -60%; inconclusive = no clear call, values can overlap the other calls; inactive = above about -39%
#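 Luciferase read-out from HCMV-luciferase-infected HFFs (MOI 1 PFU/cell) 72 h post infection at 37C; compounds added after 16 h cell attachment; activity normalized between buffer-only basal and Salinomycin (10uM) inhibitor controls.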
# HCV inh – inhibitors of hepatitis C virus infection; Potency, µM (titrated, usually from 41.8 µM), for inactives: at the highest dose activity change, negative = inhibition, actives largely listed as inhibitors; AID 651820; 340,000 tested, 3.4% active; Huh7.5.1 HCVcc-Cre infection, luciferase reporter, 44 h; active = well fitted inhibition curve with a large enough effect; inconclusive = small, poorly fitted or top-dose-only effect, or another doubt; inactive = no such curve, though single readings can be large or run the other way; also: potency is read from the fitted curve at half-maximal effect
#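 1,000 cells/well; 4 h culture; + compound; + HCVcc-Cre (~0.5 moi); 44 h; luciferase substrate, RT 15 min; read 15 sec.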
# FMDV antiviral – foot and mouth disease virus antiviral activity. 410,000 tested, 1.2% active. AID 1159524. Potency, µM (titrated, usually from 57.9 µM), without a hit: at the top dose activity change, negative = inhibition, hits mostly inhibitors. FMDV antiviral cell-based qHTS; calls by dose curve; tested in HEK293T cells; also: read-out not given here; potency is read from the fitted curve at half-maximal effect; nearly all actives have a fitted effect of over 45% in size
# MARV entry inh – blocks Marburg virus binding to or entry into cells; 300,000 tested, 1.8% active; Potency, µM (top dose mostly 37.8 µM), without a hit: at the top dose activity change, negative = inhibition, usual class: inhibitors; Marburg virus pseudotyped entry inhibition, cell reporter; AID 540276; calls by dose curve; tested in HEK293 cells; also: potency is read from the fitted curve at half-maximal effect
# * = called active by the depositor; ? = inconclusive; . = not tested or not shown; [ ] = dose if it differs, or a comment. % is scaled to controls: 0 for no effect and ±100 for the full control effect.
SMILES,LASV entry inh,HCMV antiviral,HCV inh,FMDV antiviral,MARV entry inh
COc1cccc2cc(-c3nc4sc5c(c4c(=O)[nH]3)CCC(C(C)(C)C)C5)c(=O)oc12 (stereo not given),0.5%[46.1 µM],-10.3,.,0.7%,.
Cc1ccc(CNC(=O)CSCc2nc(-c3cccc(C)c3)oc2C)cc1,?,-15.3,.,?,-26.5%[46.1 µM]
CCOC(=O)c1c(C)sc2c1N(C(=O)CCl)c1cc(Cl)ccc1S2,?,-96.0*,?,10µM*,?
Cc1cnc(NC(=O)c2c(O)c3cccc4c3n(c2=O)CCC4)s1,.,.,.,.,0.8%
COc1ccc(CCNC(=S)Nc2ccc(OC)cc2)cc1,1.5%,-66.1*,-12.6%,-5.9%,-22.4%
N#Cc1ccc2c(c1)C[C@]1(c3ccsc3)Oc3c(c(=O)oc4ccccc34)[C@H]2O1,.,.,.,.,5.3%[14.2 µM]
CCCC(NCC(O)COc1ccc(-c2ccccc2)cc1)c1ccccc1 (stereo not given),.,-31.8,11.2µM*,?,.
COc1ccccc1-n1cnc2c(c1=O)c1nc3ccccc3nc1n2-c1ccc(C)c(C)c1,.,?,7.94µM*,-26.7%,.
O=[N+]([O-])c1cc(S(=O)(=O)Nc2ccc(Cl)cc2)ccc1N/N=C/c1ccncc1,-12.6%[46.1 µM],-102.5*,-25.5%,-8.0%,?
C[C@@H]1CN([C@@H](C)CO)C(=O)CCCn2cc(nn2)CO[C@H]1CN(C)C(=O)Nc1cccc2ccccc12,.,27.8,.,.,.
CCCN(CCC)C(=O)Cn1ccc(=N)c2c1CCCC2,.,.,.,.,-2.8%
COC(=O)C(Cc1c[nH]c2ccccc12)NC(=O)c1cc(-c2ccc(OC)c(OC)c2)oc1C (stereo not given),10µM*,43.1,10µM*,-28.3%,?
COc1ccc(NC(=O)C2CCCN(S(=O)(=O)c3ccc(Br)s3)C2)cc1 (stereo not given),-3.8%[46.1 µM],-4.8,.,-19.1%,-25.2%[46.1 µM]
COc1ccc(S(=O)(=O)N2CCCCC2)cc1NC(=O)C1COc2ccccc2O1 (stereo not given),?,-0.6,?,?,11.2µM*
O=c1c2ccccc2nc(/C=C/c2ccccc2F)n1-c1ccccc1O,.,-91.5*,-19.9%,?,.
Cc1ccccc1-n1c(/C=C/c2ccc(N(C)C)cc2)nc2ccccc2c1=O,?,-82.2*,.,-26.4%,.
CCOc1ccc(S(=O)(=O)c2c(C(=O)c3ccc(C)cc3)cnc3cc4c(cc23)OCCO4)cc1,-10.8%,-62.1*,-12.5%,10.1%,?
O=C1c2ccccc2NC(c2ccc(-c3cccc([N+](=O)[O-])c3)o2)N1O (stereo not given),?,-78.7*,-21.0%,-13.2%,?
CCC(=O)Nc1c(C#N)c2nc3ccccc3nc2n1-c1ccc(C)cc1,.,-27.2,14.0%,?,.
CN(C(=O)c1ccc(NC(=O)Cc2cccc(NC(=O)C3CCCN(C(=O)CCc4ccccc4)C3)c2)cc1)C1CCCC1 (stereo not given),.,-4.8,?,0.0%,.
CN(Cc1ccccc1)C(=O)c1cccc(NC(=O)Cc2ccc(NC(=O)C3CCCN(C(=O)C4CCCCC4)C3)cc2)c1 (stereo not given),.,5.9,7.94µM*,-13.8%,.
CC(C(=O)O)N1CCCCC1 (stereo not given),.,0.0,13.4%,-12.1%,.
COc1cccc(CN2CCC3(CCC(CNC(=O)c4cc(C)nn4C)O3)CC2)c1OC (stereo not given),.,.,.,-7.3%,.
CCN1CCN(Cc2cc(Br)ccc2O)CC1,7.1%,-12.8,35.5µM*,8.5%,1.3%
COC(=O)C1=C(C)N(CC2CC2)C(=NCCc2cccnc2)NC1c1ccccc1 (stereo not given),0.0%[14.3 µM],.,.,.,4.3%[14.2 µM]
SMILES,LASV entry inh,HCMV antiviral,HCV inh,FMDV antiviral,MARV entry inh
O=C(NCc1ccco1)/C(=C/c1ccc(C(F)(F)F)cc1)c1nc2ccccc2[nH]1,?,-24.9,?,21.0%,-29.2%
Cc1ccc(-n2nc3c([n+]2[O-])CCc2c-3no[n+]2[O-])cc1,?,-77.8*,-14.7%,4.9%,?
O=C(N1CCCCC1)N1CCC[C@@H]1c1noc2ccccc12,.,-19.9,.,.,.
O=c1c2ccccc2nc(/C=C\c2ccccc2[N+](=O)[O-])n1-c1ccccc1O,7.94µM*,0.0,-14.4%,?,?
CC(=O)c1ccccc1NC(C(=O)NCc1ccccc1)C(C)C (stereo not given),.,-17.6,.,.,.
CN(C(=O)c1ccc(Oc2ccc([N+](=O)[O-])cc2)cc1)C1CCCCC1,.,-28.4,12.6µM*,?,.
COc1ccc2nc(NC(=O)c3nc(S(=O)(=O)Cc4cccc(C)c4)ncc3Cl)sc2c1,?,-99.9*,.,?,?
CCCN(CCC)CC(O)Cn1cc(/C=C/C(=O)c2ccc(C)cc2)c2ccccc21 (stereo not given),?,-106.9*,.,0.0%,?
Nc1nc(N)c2c(ccc3c2ccn3Cc2cccc([N+](=O)[O-])c2)n1,.,-99.1*,.,?,.
O=C(Nc1cc(-c2ccccc2)nn1C1CCCCC1)c1ccc(Cl)cc1,.,-30.6,2.51µM*,?,.
COc1ccc(NC(=S)N(CCCN2CCOCC2)Cc2ccccn2)cc1,-6.4%,-10.8,0.7%,9.9%,1.7%[46.1 µM]
O=[N+]([O-])c1cc([N+](=O)[O-])c(Oc2ccc(Cl)c3cccnc23)cc1NN1CCCCC1,.,-20.5,7.4%,-24.1%,.
O=c1cc(CN2CCCCCC2)nc2sccn12,0.3%,7.2,15.1%,-8.2%,2.0%[46.1 µM]
CC(C)/C=C1\CCc2c([nH]c3ccccc23)C1=O,0.3%[46.1 µM],-70.4*,3.4%,24.8%,6.1%[46.1 µM]
C/C(=N\NC(=S)Nc1ccc(C)cc1)c1cccc(N)c1,-11.0%,33.0,-10.7%,47.6%,21.4%[46.1 µM]
C/C(=N/NC(=O)c1cccs1)c1ccc(NC(=O)COc2ccc(Cl)cc2Cl)cc1,13µM*,-33.3,-6.1%,4.4%,?
CCOc1ccc(N(CC(=O)Nc2ccc(C)c(C)c2)S(C)(=O)=O)cc1,7.8%,164.5,8.1%,54.7%,13.1%
Cc1ccc(/C=C/C(=O)c2nc3ccccc3[nH]2)cc1,0.0%,69.3,?,-19.2%,?
CC(C)CC(=O)NC(NC(=S)Nc1cccc2cccnc12)C(Cl)(Cl)Cl (stereo not given),?,?,?,-9.2%,14.1µM*
Cc1nc([N+](=O)[O-])c(Br)n1CC(=O)c1ccc(Cl)cc1,?,69.8,10µM*,-32.0%,?
CC(C)c1nnc(NC(=O)c2c(O)c3cccc4c3n(c2=O)CCC4)s1,22.1%,-96.2*,?,-10.4%,-17.7%
Cc1cccc(NC(=O)c2ccc(CN3CC(=O)N4CCCCC4C3=O)cc2)c1C (stereo not given),7.7%[46.1 µM],10.6,.,-10.2%,.
N#Cc1ccc(CN2CC[C@@]3(CCCN(S(=O)(=O)c4ccccc4)C3)C2)cc1,.,.,.,-19.1%,.
C/C(=N\NC(N)=S)c1ccc2c(c1)OCCO2,-26.9%,30.6,?,33.9%,-1.6%
CCc1ccc(NC(=O)C(=O)NCCc2sc(-c3ccc(C)cc3)nc2C)cc1,?,13.9,.,-5.5%,.
Cc1cc(C(=O)NC(Cc2c[nH]c3ccccc23)C(=O)O)c(C)o1 (stereo not given),20.5%,36.4,-5.2%,1.8%,0.3%
NC(=O)c1c(NC(=O)c2ccc([N+](=O)[O-])o2)sc2c1CCCC2,?,5.6,?,26.6%,-2.0%[46.1 µM]
Cc1ccc(NC(=O)C2CCC(CNS(=O)(=O)c3ccc4c(c3)CCCC(=O)N4)CC2)cc1F (stereo not given),3.4%[46.1 µM],-4.0,.,?,.
CCn1c(SCC(=O)Nc2ccc(F)cc2)nnc1C1CC1,15.5%[46.1 µM],14.2,12.5%,11.2%,?
